Data from PubChem BioAssay (NCI).
Compounds without any hit were thinned out: in the full panel of roughly 83,000, 20% have a hit.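 How to read the values: 0–100, growth inhibition (40 = 60% inhibited); 0, no net growth; -100 to 0, cell death (-40 = 40% of starting cells died; -100 = all dead).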 Values without a mark were called inactive. Activity calls are given as the source filed them. The calls were made as follows: active = growth percent below 10; inactive = the rest.

Legend:
Test in all cases: NCI-60 one-dose screen, 48 h (100 = growth as untreated, 0 = no growth, -100 = all killed)
Details in all cases: 10 µM unless noted
SR leukemia = tested on: SR leukemia
RPMI-8226 leukemia = tested on: RPMI-8226 leukemia
OVCAR-8 ovarian = tested on: OVCAR-8 ovarian
OVCAR-5 ovarian = tested on: OVCAR-5 ovarian
OVCAR-4 ovarian = tested on: OVCAR-4 ovarian
SK-OV-3 ovarian = tested on: SK-OV-3 ovarian
IGROV1 ovarian = tested on: IGROV1 ovarian
OVCAR-3 ovarian = tested on: OVCAR-3 ovarian
HS 578T breast = tested on: HS 578T breast

SMILES	growth (SR leukemia)	growth (RPMI-8226 leukemia)	growth (OVCAR-8 ovarian)	growth (OVCAR-5 ovarian)	growth (OVCAR-4 ovarian)	growth (SK-OV-3 ovarian)	growth (IGROV1 ovarian)	growth (OVCAR-3 ovarian)	growth (HS 578T breast)
O=C(O)CC1S/C(=N/N=C/c2nc3ccccc3s2)NC1=O (centres undefined)	79.8%	88.8%	98.5%	123%	82.1%	122%	103%	88.4%	90.9%
CC(C)(C)c1cc(-c2cc(-c3ccccc3)[nH]c(=O)c2C#N)cc(C(C)(C)C)c1	43.4%	66.9%	7.14% (active)	45.9%	5.22% (active)	43.7%	35.1%	27.1%	-3.49% (active)
O=C(NNC(=O)c1ccc(OCc2nc3ccc(Cl)cc3[nH]2)cc1)Nc1ccc(Cl)c(Cl)c1	69.3%	102%	24%	83.8%	64.5%	77.1%	84.5%	82.7%	81.9%
Cc1cc(C)c2[nH]c(=O)c(C(c3nnnn3Cc3ccc4c(c3)OCO4)N3CCN(C)CC3)cc2c1 (centres undefined)	96.9%	100%	114%	108%	108%	111%	111%	122%	108%
CCCCCCCOc1ccc(S(=O)(=O)Nc2ccc(C)c(F)c2C(=O)O)cc1	98.7%	54.9%	97.1%	107%	90.1%	104%	109%	99.9%	87.8%
NCCCCn1c(SCCc2c[nH]c3ccccc23)nnc1-c1ccc2ccccc2n1	-19.7% (active)	-50.3% (active)	-9.11% (active)	26%	-11.1% (active)	22.3%	3.95% (active)	10.4%	-25.4% (active)
N#CC1=C(c2cccs2)Nc2c(c(-c3ccccc3)nn2-c2ccccc2)C12C(=O)Nc1ccc(Br)cc12 (centres undefined)	-1.14% (active)	2.85% (active)	-14.6% (active)	-60.4% (active)	0.653% (active)	-0.147% (active)	-7.57% (active)	-25.7% (active)	-7.18% (active)
O=C(Nc1nc2ccc([N+](=O)[O-])cc2s1)Nc1ccc(Cl)cc1Cl	47.6%	23.5%	48.4%	84.6%	54.6%	4.05% (active)	60.7%	65.4%	46.4%
COc1cc(CNC(=O)C[C@H](C)CCC=C(C)C)ccc1OCc1cn(-c2ccc(Cl)c(Cl)c2)nn1	27.1%	77.6%	46.3%	86.4%	53.4%	99%	83.1%	60.1%	57%
O=C(CSc1nc2c(c(=O)[nH]1)CCCC2)Nc1ccccc1C(=O)O	88.5%	104%	109%	106%	125%	106%	110%	91.7%	108%
COc1ccc(Nc2ncnc3sc4c(c23)CCN(Cc2ccccc2)C4)cc1	82.9%	62.1%	82.8%	106%	68.4%	102%	80.8%	93.7%	74.8%
Fc1cccc(CNc2nc(SCCN3CCOCC3)nc3c2cnn3CC(Cl)c2ccc(Br)cc2)c1 (centres undefined)	-18.1% (active)	2.98% (active)	32.6%	59.9%	27.3%	51.3%	52.2%	49.7%	19.2%
CC1=C(C)C(=O)C(N2CCSCC2)=CC1=O	111%	72.9%	92.7%	97.2%	94.4%	105%	92.9%	101%	103%
COc1ccc2oc(=O)c(-c3csc(N/N=C(\C)c4cc(OC)c(OC)c(OC)c4)n3)cc2c1	70.4%	72.9%	86.2%	109%	86.5%	172%	91.2%	110%	110%
COc1ccc(C2=NN(C(=O)[C@H]3[C@@H](c4ccco4)c4sc(=O)[nH]c4S[C@@H]3C)C(c3ccc4ccccc4c3)C2)cc1 (some centres undefined)	24.8%	8.59% (active)	28%	42.9%	49.2%	84.6%	45.6%	31%	29.6%
COc1cc(/C=C/C(=O)c2cnn(-c3cc(=O)[nH]c4ccccc34)c2C)cc(OC)c1OC	-3.34% (active)	-11.6% (active)	-18.1% (active)	-3.98% (active)	39.4%	9.66% (active)	6.78% (active)	8.06% (active)	35.5%
CC(C)(C)C(=O)C1CC(C#N)=C2C=Cc3c(ccc4ccccc34)N21 (centres undefined)	94.3%	75%	71.2%	121%	79.3%	75%	92.9%	96.3%	30.6%
Nc1nn2c(-c3cc4cc(Br)ccc4oc3=O)ccnc2c1N=Nc1ccc(Br)cc1	29.7%	86.3%	14.5%	11.8%	12.8%	22.4%	-16.1% (active)	5.27% (active)	28.3%
COc1ccc2[nH]c(=O)c(CSc3ccccc3Nc3nccc(-c4ccc(C(F)(F)F)cc4)n3)cc2c1	-16.8% (active)	4.65% (active)	32.4%	75.9%	39.2%	81.7%	59.8%	22.1%	–
CN(C)CCOc1ccc(C(=O)C2[C@H](c3ccc(Cl)cc3)[C@@H](c3ccccc3)NC23C(=O)Nc2ccc(Cl)cc23)cc1 (some centres undefined)	-77.4% (active)	-43.6% (active)	-67.9% (active)	-79.2% (active)	-91.5% (active)	-86.4% (active)	-87% (active)	-51.4% (active)	-29.4% (active)
CN(C)c1nc(NCCNS(=O)(=O)c2ccc(C(=O)/C=C/c3ccccc3)cc2)nc(N2CCOCC2)n1	-42.7% (active)	0.0245% (active)	83.4%	93.6%	88.3%	97.7%	80.5%	111%	76.1%
COc1cncc(-c2ccc3ncnc(N4CCc5ccc(Cl)cc54)c3c2)c1	3.37% (active)	-21.2% (active)	39.4%	30%	32%	27.4%	-63.4% (active)	55.4%	20.1%
Cc1ccc2nc(COc3ccc(C(=O)NNC(=O)Nc4ccc(Cl)c(C(F)(F)F)c4)cc3)[nH]c2c1	16.8%	59.5%	10.7%	66.9%	74%	70.9%	52.2%	28.9%	39.7%
O=C(Nc1ccc(-c2ccc3c(c2)NC(=O)/C3=C\c2ccc[nH]2)cc1)Nc1ccc(Cl)c(C(F)(F)F)c1	6.31% (active)	30.3%	50.5%	51.2%	28.9%	68.3%	61.7%	29.1%	–
CCCCN1C(=O)/C(=C\C(=O)c2cc3ccccc3oc2=O)c2ccccc21	-2.51% (active)	23.7%	67.3%	96.7%	83.9%	110%	70.2%	34.3%	75.6%
COc1ccc(NC(=O)CSc2nnc(-c3ccc(-c4nc5ccccc5[nH]4)cc3)o2)cc1	35.3%	18.4%	-24.6% (active)	55.4%	38.3%	98.2%	35.6%	41.4%	45%
CC[C@]12C=CCN3CC[C@@]4(c5ccc(OC)cc5N(C)[C@H]4[C@@](O)(C(=O)OC)[C@@H]1OC(=O)CCC[P+](c1ccc(OC)cc1)(c1ccc(OC)cc1)c1ccc(OC)cc1)[C@@H]32	15%	-45.5% (active)	-86.2% (active)	-96.5% (active)	-75.3% (active)	-85.1% (active)	-92.1% (active)	-73.6% (active)	-65.4% (active)
O=C(c1ccc(O)cc1)C1[C@H](c2ccc(Cl)cc2)[C@@H](c2ccccc2)NC12C(=O)Nc1ccc(Br)cc12 (some centres undefined)	-52.7% (active)	3.14% (active)	5.82% (active)	-19.4% (active)	-8.82% (active)	22%	-40.4% (active)	2.42% (active)	-5.94% (active)
O=C(Nc1nc2ccccc2s1)Nc1ccccc1Cl	111%	91.9%	48.5%	89.6%	34.2%	49.2%	79.4%	111%	22.7%
